# Reference: PubChem BioAssay
# Inconclusive results are not listed. Active and inactive are the calls of the source. Unless noted, no cut-off is given here; in the data, nearly all actives have AC50 up to about 26 µM.
# What was measured:
# [1] = viability loss in pontine glioma line – cell-based, SU-DIPG-XVII, MIPE5.0, CellTiter-Glo, qHTS, dose response (AID 1347060); conditions: CellTiter-Glo ATP luminescence;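 for AC50: cells exposed to compound for 48 hours before viability readout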
# [2] = viability loss in pontine glioma line – cell-based, SU-DIPG-XIII, MIPE5.0, CellTiter-Glo, qHTS, dose response (AID 1347064; cut-off not given, nearly all actives have AC50 up to about 23 µM;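 for AC50: cells exposed to compound for 48 hours before the viability read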); conditions: CellTiter-Glo ATP luminescence
# [3] = viability loss in pontine glioma line – cell-based, SU-DIPG-XXV, MIPE5.0, CellTiter-Glo, qHTS, dose response (AID 1347065); conditions: CellTiter-Glo ATP luminescence;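 note: cells exposed to compound for 48 hours before ATP readout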
# [4] = JHH-DIPG-1 glioma cell viability, MIPE5.0 library, CellTiter-Glo luminescence, qHTS (AID 1347067); conditions: JHH-DIPG-1 glioma viability, CellTiter-Glo ATP luminescence;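 note: cells exposed to compound for 48 hours before readout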
# [5] = growth inhibition of DIPG cells – cell-based, MIPE5.0 library, qHTS (AID 1347068; cut-off not given, nearly all actives have IC50 up to about 30 µM;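 for IC50: cells exposed to compound for 48 hours before viability readout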); conditions: SU-DIPG-XXV viability
# [6] = viability loss with induced miR-34 in A549 – imaging, A549 dox-inducible miR-34, nuclei and caspase counts, primary screen (AID 1347080;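 active = compounds whose cell count with miR-34 switched on is under 0.7 times the count with it off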); conditions: A549 miR-34 inducible, Hoechst nuclei count, 48 h
# [7] = MELAS cybrid and Rieske KO viability enhancers – cell-based, MELAS cybrids, Rieske KO mouse fibroblasts, CellTiter-Glo, primary screen (AID 1508586;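 active = mean z-score across replicates of 1.96 or higher in either the MELAS or the Rieske mutant cell line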;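 note: z relative to plate mean and SD of compound and empty wells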); conditions: low glucose
# [8] = growth inhibition, single agent or in combination, cell-based, chromothripsis tumors, cisplatin or BGB combos (AID 1671449; in the data active = inhibition above about 80%;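 note: cells exposed for 96 hours; 0% = vehicle DMSO and 100% = killing by high DMSO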); conditions: LFS_MB_P medulloblastoma cells
# [9] = growth inhibition, single agent and combos, cell-based, chromothripsis tumors, cisplatin or BGB combos (AID 1671450; in the data active = inhibition above about 80%;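 note: cells exposed to compound for four days; 0% = vehicle DMSO and 100% = cell killing by high DMSO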); conditions: HDN33 neuroblastoma cells, stronger effect = higher value
# [10] = growth inhibition, single agents and combos, ICB984, cell-based, cisplatin or BGB combos, synergistic combos for chromothripsis tumors (AID 1671451; call rule not given here;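 note: cells exposed for 96 hours before readout; 0% = vehicle DMSO and 100% = killing by high DMSO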); conditions: ICB984 medulloblastoma cells, drug combinations, stronger effect = higher value
# [11] = growth inhibition, single agents and combos, LFS_MB_1R, cell-based, cisplatin or BGB combos, synergistic combos for chromothripsis tumors (AID 1671452; in the data active = inhibition above about 80%;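 note: cells exposed for 96 hours before readout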); conditions: LFS_MB_1R medulloblastoma cells, stronger effect = higher value
# [12] = growth inhibition, single agents and combos, HTB85, cell-based, BGB or cisplatin IC20 combos, synergistic combos for chromothripsis tumors (AID 1671453; in the data active = inhibition above about 80%;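 note: cells exposed for 96 hours before readout; 0% = vehicle DMSO and 100% = high DMSO killing control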); conditions: HTB85 osteosarcoma cells, drug combinations, stronger effect = higher value
# [13] = growth inhibition, single agents and combos, CRL2098, cell-based, BGB or cisplatin IC20 combos, synergistic combos for chromothripsis tumors (AID 1671454; in the data active = inhibition above about 80%;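 note: cells exposed for 96 h before readout; 0% = vehicle DMSO and 100% = killing by high DMSO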); conditions: CRL2098 osteosarcoma cells, drug combinations, stronger effect = higher value
# [14] = growth inhibition, single agents and combos, HD-MB03, cell-based, BGB or cisplatin IC20 combos, synergistic combos for chromothripsis tumors (AID 1671455; in the data active = inhibition above about 83%;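 note: 0% = vehicle DMSO and 100% = high DMSO as cytotoxic control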); conditions: HD-MB03 medulloblastoma cells, stronger effect = higher value
# [15] = growth inhibition, single agents and combos, UWB1.289, cell-based, BGB or cisplatin combos, synergistic combos for chromothripsis tumors (AID 1671456; in the data active = inhibition above about 80%;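 note: cells exposed to compound for four days; 0% = vehicle DMSO and 100% = killing by high DMSO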); conditions: UWB1.289 ovarian carcinoma cells, stronger effect = higher value
# [16] = growth inhibition, MDA-MB-436, cell-based, BGB or cisplatin combos, synergistic combos for chromothripsis tumors (AID 1671458; call rule not given here;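 note: cells exposed for 96 hours; 0% = vehicle DMSO and 100% = killing by high DMSO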); conditions: MDA-MB-436 breast carcinoma growth inhibition, drug combinations, stronger effect = higher value
# [17] = BT084 cell growth, single and combined drugs, ICGC_MB145, cisplatin and BGB IC40 combos (AID 1671461; in the data active = inhibition above about 80%;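 note: cells exposed to drugs for 96 hours; 0% = vehicle DMSO and 100% = high DMSO full killing control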); conditions: BT084 medulloblastoma cells, drug combinations, stronger effect = higher value
# [18] = RCMB18 cell growth, single agent and combined, cisplatin and BGB IC40 combos (AID 1671462; in the data active = inhibition above about 80%;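 note: cells exposed to compound for four days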); conditions: RCMB18 medulloblastoma cells, stronger effect = higher value
# [19] = CRL1545 cell growth, single agent and combined, cisplatin and BGB IC20 combos (AID 1671464; in the data active = inhibition above about 80%;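 note: cells exposed to compound for 96 hours before readout; 0% = vehicle DMSO and 100% = high DMSO killing control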); conditions: CRL1545 osteosarcoma cells, stronger effect = higher value
# [20] = stronger effect = lower value, cell number ratio, induced over uninduced
# [21] = measured here: relative caspase fold change +Dox/-Dox
# [22] = measured here: total cells with miR-34 induction, stronger effect = lower value
# [23] = measured here: total cells without miR-34 induction
# [24] = MELAS cybrid survival, CellTiter-Glo 48 h, stronger effect = higher value
# [25] = Rieske KO mouse fibroblast survival, CellTiter-Glo 72 h
# [26] = measured here: combination with BGB IC40, at 0.05 µM
# [27] = measured here: with BGB IC20 combination, at 0.5 µM
# [28] = measured here: with cisplatin IC20 combination, at 0.5 µM
# [29] = measured here: combination with cisplatin, at 0.5 µM
structure (smiles),measurement,setting,value
C[C@H](CN(C)C)Oc1nc(Nc2cc3cccc(Cl)c3cn2)cnc1C#N,AC50,[1],16600 nM (active)
same,AC50,[2],13200 nM (active)
same,AC50,[3],16600 nM (active)
same,AC50,[4],8330 nM (active)
same,outcome,[5],inactive
C=CC(=O)Nc1cccc(Nc2nc(Nc3ccc(OCCOC)cc3)ncc2F)c1,AC50,[1],2350 nM (active)
same,AC50,[2],1660 nM (active)
same,AC50,[3],2090 nM (active)
same,AC50,[4],3720 nM (active)
same,IC50,[5],3320 nM (active)
same,fold change,[6]; [20],0.943 (inactive)
same,fold change,[6]; [21],0.349
same,cell count,[6]; [22],1800
same,cell count,[6]; [23],1910
same,z-score,[7]; [24],2.91 (active)
same,z-score,[7]; [25],-0.365
COC(=O)N(C)c1c(N)nc(-c2nn(Cc3ccccc3F)c3ncccc23)nc1N,outcome,[1],inactive
same,outcome,[2],inactive
same,outcome,[3],inactive
same,outcome,[4],inactive
same,outcome,[5],inactive
COc1ccc(C(=O)C2CCN(CC(=O)N(Cc3nc4c(c(=O)[nH]3)COCC4)CC3CC3)CC2)cc1,outcome,[1],inactive
same,outcome,[2],inactive
same,outcome,[3],inactive
same,outcome,[4],inactive
same,outcome,[5],inactive
same,inhibition,"[8]; at 0.5 µM, stronger effect = higher value",-26.8% (inactive)
same,inhibition,"[8]; measured here: combination with BGB IC20, at 0.005 µM",-22.7%
same,inhibition,"[8]; measured here: combination with BGB IC40, at 0.005 µM",-42.7%
same,inhibition,[8]; [26],-55.1%
same,inhibition,"[8]; measured here: combination with cisplatin, at 0.5 µM, stronger effect = higher value",-22.8%
same,inhibition,"[8]; measured here: combination with cisplatin, at 5 µM, stronger effect = higher value",-44.7%
same,inhibition,"[9]; BGB combo, at 5 µM",-14.7%
same,inhibition,[9]; at 0.5 µM,19.2% (inactive)
same,inhibition,"[9]; cisplatin combo, at 5 µM",9.88%
same,inhibition,[9]; [27],15.5%
same,inhibition,[9]; [28],24.9%
same,inhibition,"[9]; single agent, at 5 µM",15.7%
same,inhibition,"[10]; BGB IC20 combo, at 0.005 µM",-9.62%
same,inhibition,"[10]; BGB IC40 combo, at 0.005 µM",-29.7%
same,inhibition,"[10]; BGB IC40 combo, at 0.05 µM",-4.73%
same,inhibition,[10]; at 0.5 µM,-22.8% (inactive)
same,inhibition,"[10]; cisplatin combo, at 0.05 µM",-10.1%
same,inhibition,"[10]; cisplatin combo, at 0.5 µM",-15%
same,inhibition,"[10]; cisplatin combo, at 5 µM",-26%
same,inhibition,"[10]; measured here: 5 uM single agent, at 5 µM",-16%
same,inhibition,[11]; at 0.5 µM,-33% (inactive)
same,inhibition,[11]; [26],-55.7%
same,inhibition,[11]; [29],-42.4%
same,inhibition,"[11]; measured here: combination with cisplatin, at 5 µM",-67.1%
same,inhibition,[12]; at 0.5 µM,14.2% (inactive)
same,inhibition,"[12]; measured here: with BGB IC20, at 0.5 µM",33.7%
same,inhibition,"[12]; measured here: with BGB IC20, at 5 µM",10.5%
same,inhibition,"[12]; measured here: with cisplatin IC20, at 0.5 µM",-3.3%
same,inhibition,"[12]; measured here: with cisplatin IC20, at 5 µM",4.94%
same,inhibition,"[12]; single agent, at 5 µM",15.4%
same,inhibition,[13]; at 0.5 µM,-25.5% (inactive)
same,inhibition,"[13]; measured here: combination with BGB at IC20, at 0.5 µM",-15.2%
same,inhibition,"[13]; measured here: combination with cisplatin at IC20, at 0.5 µM",-29.9%
same,inhibition,[14]; at 0.5 µM,-6.43% (inactive)
same,inhibition,"[14]; measured here: combo with BGB at IC20, at 0.5 µM",-11.5%
same,inhibition,"[14]; measured here: combo with cisplatin at IC20, at 0.5 µM",-4.57%
same,inhibition,[15]; at 0.5 µM,0.15% (inactive)
same,inhibition,"[15]; measured here: inhibition with BGB combination, at 0.05 µM",-7.89%
same,inhibition,"[15]; measured here: inhibition with cisplatin combination, at 0.05 µM",-13.7%
same,inhibition,[16]; at 0.5 µM,-12.3% (inactive)
same,inhibition,"[16]; measured here: BGB combination, at 0.5 µM",-9.1%
same,inhibition,"[16]; measured here: BGB combination, at 5 µM",-21.6%
same,inhibition,"[16]; measured here: cisplatin combination, at 0.5 µM",-32.8%
same,inhibition,"[16]; measured here: cisplatin combination, at 5 µM",-17.8%
same,inhibition,[17]; at 0.5 µM,-24.2% (inactive)
same,inhibition,"[17]; cisplatin combination, at 0.5 µM",-30.1%
same,inhibition,"[17]; cisplatin combination, at 5 µM",-190%
same,inhibition,"[17]; measured here: BGB IC40 combination 0.05 uM, at 0.05 µM",-40%
same,inhibition,"[17]; single agent, at 5 µM",-16.6%
same,inhibition,[18]; at 0.5 µM,-19.3% (inactive)
same,inhibition,"[18]; cisplatin combo, at 5 µM",-12.1%
same,inhibition,"[18]; measured here: BGB IC40 combination, at 0.05 µM",-3.95%
same,inhibition,[18]; [29],-13.9%
same,inhibition,"[18]; single agent, at 5 µM",8.88%
same,inhibition,[19]; at 0.5 µM,9.43% (inactive)
same,inhibition,[19]; [27],5.59%
same,inhibition,[19]; [28],9.92%
same,inhibition,"[19]; single agent, at 0.05 µM",-39.6%
same,inhibition,"[19]; single agent, at 5 µM",-10.3%
COc1cc(N2CCC(N(C)C)CC2)ccc1Nc1ncc(Cl)c(Nc2ccccc2P(C)(C)=O)n1,AC50,[1],1050 nM (active)
same,AC50,[2],934 nM (active)
same,AC50,[3],417 nM (active)
same,AC50,[4],1660 nM (active)
same,IC50,[5],1860 nM (active)
same,fold change,[6]; [20],1.01 (inactive)
same,fold change,[6]; [21],0.883
same,cell count,[6]; [22],1590
same,cell count,[6]; [23],1580
same,z-score,[7]; [24],3.7 (active)
same,z-score,[7]; [25],-0.471
COc1cc(N2CCC(N)CC2)ccc1Nc1ncc(Cl)c(-c2c[nH]c3ccccc23)n1,AC50,[1],525 nM (active)
same,AC50,[2],263 nM (active)
same,AC50,[3],209 nM (active)
same,AC50,[4],525 nM (active)
same,IC50,[5],742 nM (active)
same,fold change,[6]; [20],0.915 (inactive)
same,fold change,[6]; [21],0.405
same,cell count,[6]; [22],1920
same,cell count,[6]; [23],2100
same,z-score,[7]; [24],0.226 (inactive)
same,z-score,[7]; [25],-0.504
